The nature of test [1]: circadian clock period modulators, cell-based, LOPAC library, luminescence reporter (AID 2774; call rule not given here;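 also: values are relative to mean of DMSO wells on each plate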). The note with it: circadian reporter cells, at 7 µM, actives lie on both sides.
Test [2] concerns Hepatitis C virus NS3 helicase. In words: HCV NS3 helicase inhibitors, primary screen, biochemical, fluorescence polarization, LOPAC1280 library (AID 687035; in the data active = inhibition above about 37%). The note with it: Purified HCV NS3 helicase, Cy5-dT15 ssDNA binding fluorescence polarization; stronger effect = higher value; concentration not given here. On the technique in general: Polarisation of emitted light reports the rotation of a fluorescent probe.

Test [3] in a line: Cy5 fluorescence quenching or enhancement artefacts, artefact control for HCV NS3 helicase inhibitor project, biochemical, LOPAC1280 (AID 687037; call rule not given here). As to conditions: Cy5-DNA-NS3h complex fluorescence interference counterscreen. In general terms: Counterscreens check selectivity or assay interference.
Test [4] can be described thus: phospholipid biosynthesis inhibitors in animal cells, primary screen, cell-based, LOPAC library, screen 4 (AID 1347384; call rule not given here). The note with it: phospholipid biosynthesis inhibition screen, at 10 µM.
The nature of test [5]: survival rescue of mitochondrial mutant cells in low glucose, primary screen, MELAS cybrids, Rieske KO mouse fibroblasts, CellTiter-Glo (AID 1508586;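 active = mean z-score across replicates of 1.96 or higher in either the MELAS or the Rieske mutant cell line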;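 also: z relative to plate mean and SD of compound and empty wells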).
A short description of test [6]: viability rescue of complex I mutant cybrids, primary screen, cell-based, galactose medium, ATP luminescence (AID 1645843;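 active = z-score of at least 1.8 in each of two replicates, scored against plate mean and spread of sample wells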;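 also: positive z means more ATP and so rescue of galactose-driven cybrid death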). As to conditions: complex I mutant cybrid cells, 72 h, stronger effect = higher value.
A short description of test [7]: sensitizers of A549 cells to miR-34 induction, primary screen, imaging, A549 dox-inducible miR-34, nuclei and caspase counts (AID 1347080). The note with it: A549 miR-34 inducible, Hoechst nuclei count, 48 h.
Test [8] concerns the target ATP-dependent translocase ABCB1 (Homo sapiens) (UniProt P08183). In words: MDR1 (ABCB1) efflux transporter inhibition, cell-based (AID 377; in the data active = fluorescence slope change above about 50%). The note with it: MDR1-expressing cells, fluorescent substrate accumulation slope; stronger effect = higher value; concentration not given here.
A short description of test [9]: hESC survival regulators, cell-based (AID 493140; call rule not given here;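 also: cells exposed to compounds for four days before counting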). As to conditions: human embryonic stem cell survival screen; stronger effect = higher value.
Test [10] can be described thus: liver-stage malaria parasite growth inhibition, primary screen, cell-based, HepG2, luciferase luminescence, HepG2 viability (AID 624349; in the data active = parasite load remaining mostly below about 12%, no sharp cut-off; inactive = mostly above about 10%;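 also: 100% = mean of DMSO negative control wells on the same plate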). As to conditions: P. berghei liver stage in HepG2, luciferase luminescence, concentration not given here; parasite load remaining: stronger effect = lower value; viability: measured here: HepG2 viability without parasites.
Test [11] addresses NAD(+) hydrolase SARM1 (Homo sapiens) (UniProt Q6SZW1). Kind of test: SARM1 TIR NADase inhibitors, cell lysate, NAD-Glo luminescence (AID 1508614;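 active = compound whose remaining NAD level is above about 45 nM, limit read from the data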;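 also: higher remaining NAD means stronger inhibition of SARM1 NADase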). The note with it: SAM-TIR HEK293T lysate NADase, at 1 µM, stronger effect = higher value.
Test [12] concerns the target Mitogen-activated protein kinase 7 (Homo sapiens) (UniProt Q13164). Kind of test: ERK5 transactivation activators in reporter cells, primary screen, cell-based, HTS (AID 1508626;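 active = luciferase signal above three times the same-plate solvent-only control wells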;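 also: luciferase driven by Gal4-ERK5 fusion binding five Gal4 sites before minimal TATA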). The note with it: HeLa Gal4-ERK5 transactivation, 18 h, at 5 µM, stronger effect = higher value.
Test [13] is described as follows: polyglutamine-triggered caspase-3 activation inhibitors, cell-based (AID 1583). The note with it: polyglutamine-induced caspase-3 activation, cell assay; stronger effect = higher value;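 tested at 10 µM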.
Test [14] is described as follows: suppressors of polyQ aggregation in yeast, 75Q-TubU reporter (AID 1593). The note with it: Yeast 75Q polyglutamine aggregation reporter.
Test [15] can be described thus: rescue of polyQ-huntingtin neuronal dysfunction in worms, whole organism, C. elegans mechanosensory neurons, N-terminal huntingtin (AID 1599). As to conditions: touch response, stronger effect = higher value.
Test [16] can be described thus: inhibitors of mitochondrial cytochrome c release, biochemical, purified mitochondria (AID 1603).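 Also: mouse liver mitochondria challenged with calcium chloride; signal normalized to the plate average as 100%.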 As to conditions: stronger effect = lower value.
A short description of test [17]: inhibitors of polyQ protein aggregation (AID 1604). As to conditions: polyglutamine-induced protein aggregation inhibition assay; stronger effect = higher value; tested at 2.5 µM.
Test [18] is described as follows: enhancers of glutamate uptake in motor neurons, MN-1 cell line (AID 1612).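 Also: tested at 1 µM final; 0% = mean of DMSO vehicle wells on each plate; positive means more glutamate uptake than control and negative means less.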 As to conditions: MN-1 motor neuron cells, stronger effect = higher value.
Test [19] is described as follows: reducers of polyQ inclusions in PC12 cells, cell-based, NGF-treated PC12, GFPQ80 (AID 1614).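 Also: lower means fewer inclusions and 0 means no inclusions at all.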 The note with it: PC12 NGF-treated GFP-polyQ80 inclusion reduction.
A short description of test [20]: suppressors of polyglutamine aggregation in yeast, 75Q-TubH (AID 1616). As to conditions: S. cerevisiae 75Q-TubH polyglutamine aggregation suppression; stronger effect = higher value.
Where [21] appears, read: MELAS cybrid survival, CellTiter-Glo 48 h, stronger effect = higher value.
Setting [22] is: Rieske KO mouse fibroblast survival, CellTiter-Glo 72 h.
[23] abbreviates: stronger effect = lower value, cell number ratio, induced over uninduced.
Setting [24] is: measured here: relative caspase fold change +Dox/-Dox.
Where [25] appears, read: measured here: total cells with miR-34 induction, stronger effect = lower value.
Where [26] appears, read: measured here: total cells without miR-34 induction.

SMILES strings stand for the structures. Several values for one entry are separate records, joined by “and”; a condition that tells them apart may be missing. Equal values may be shown once. Results filed as inconclusive are left out. For part of these data: Results with a measured potency or affinity are listed apart. Where a structure was tested more than once in an assay, its records may differ in their call. Activity calls are given as the source filed them.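 The calls were made as follows, unless noted: active = compounds whose cell count with miR-34 switched on is under 0.7 times the count with it off; inactive = the rest.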

Sequence of ATP-dependent translocase ABCB1 (Homo sapiens) (P08183 whole entry, looked up): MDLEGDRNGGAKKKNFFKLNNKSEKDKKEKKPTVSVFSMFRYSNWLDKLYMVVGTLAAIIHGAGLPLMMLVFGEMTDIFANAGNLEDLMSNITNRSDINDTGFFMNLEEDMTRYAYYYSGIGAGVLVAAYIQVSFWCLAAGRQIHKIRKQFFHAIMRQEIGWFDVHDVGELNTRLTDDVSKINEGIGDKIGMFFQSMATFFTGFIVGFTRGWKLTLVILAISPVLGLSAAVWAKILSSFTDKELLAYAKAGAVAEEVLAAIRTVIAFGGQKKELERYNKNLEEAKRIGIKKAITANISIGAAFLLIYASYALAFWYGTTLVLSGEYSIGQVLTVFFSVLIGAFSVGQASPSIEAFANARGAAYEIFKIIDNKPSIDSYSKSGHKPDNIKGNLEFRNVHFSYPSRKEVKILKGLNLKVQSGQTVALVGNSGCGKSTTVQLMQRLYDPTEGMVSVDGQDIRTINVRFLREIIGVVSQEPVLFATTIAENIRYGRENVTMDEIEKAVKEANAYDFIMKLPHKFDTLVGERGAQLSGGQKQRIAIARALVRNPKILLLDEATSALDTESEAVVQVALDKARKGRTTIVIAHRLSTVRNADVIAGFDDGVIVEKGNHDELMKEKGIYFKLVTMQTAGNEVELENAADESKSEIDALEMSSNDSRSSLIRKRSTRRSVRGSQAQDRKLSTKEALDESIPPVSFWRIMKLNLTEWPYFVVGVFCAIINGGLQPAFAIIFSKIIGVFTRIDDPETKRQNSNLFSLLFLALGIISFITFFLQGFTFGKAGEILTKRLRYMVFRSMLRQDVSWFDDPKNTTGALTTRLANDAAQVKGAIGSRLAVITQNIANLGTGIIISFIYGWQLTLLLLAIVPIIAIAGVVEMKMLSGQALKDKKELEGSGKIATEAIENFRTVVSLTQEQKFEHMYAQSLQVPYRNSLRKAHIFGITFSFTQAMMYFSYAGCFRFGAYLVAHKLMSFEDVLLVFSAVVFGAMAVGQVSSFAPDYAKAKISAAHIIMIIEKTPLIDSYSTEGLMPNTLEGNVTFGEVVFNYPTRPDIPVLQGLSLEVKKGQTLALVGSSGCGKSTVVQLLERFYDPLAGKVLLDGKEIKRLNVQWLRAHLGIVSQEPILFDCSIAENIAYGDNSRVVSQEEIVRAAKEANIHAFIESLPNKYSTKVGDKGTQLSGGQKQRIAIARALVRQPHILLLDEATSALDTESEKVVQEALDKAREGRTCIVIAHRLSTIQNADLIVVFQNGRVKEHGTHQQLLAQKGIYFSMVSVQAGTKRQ
Sequence of Mitogen-activated protein kinase 7 (Homo sapiens) (Q13164 whole entry, looked up, the tested form may be a part): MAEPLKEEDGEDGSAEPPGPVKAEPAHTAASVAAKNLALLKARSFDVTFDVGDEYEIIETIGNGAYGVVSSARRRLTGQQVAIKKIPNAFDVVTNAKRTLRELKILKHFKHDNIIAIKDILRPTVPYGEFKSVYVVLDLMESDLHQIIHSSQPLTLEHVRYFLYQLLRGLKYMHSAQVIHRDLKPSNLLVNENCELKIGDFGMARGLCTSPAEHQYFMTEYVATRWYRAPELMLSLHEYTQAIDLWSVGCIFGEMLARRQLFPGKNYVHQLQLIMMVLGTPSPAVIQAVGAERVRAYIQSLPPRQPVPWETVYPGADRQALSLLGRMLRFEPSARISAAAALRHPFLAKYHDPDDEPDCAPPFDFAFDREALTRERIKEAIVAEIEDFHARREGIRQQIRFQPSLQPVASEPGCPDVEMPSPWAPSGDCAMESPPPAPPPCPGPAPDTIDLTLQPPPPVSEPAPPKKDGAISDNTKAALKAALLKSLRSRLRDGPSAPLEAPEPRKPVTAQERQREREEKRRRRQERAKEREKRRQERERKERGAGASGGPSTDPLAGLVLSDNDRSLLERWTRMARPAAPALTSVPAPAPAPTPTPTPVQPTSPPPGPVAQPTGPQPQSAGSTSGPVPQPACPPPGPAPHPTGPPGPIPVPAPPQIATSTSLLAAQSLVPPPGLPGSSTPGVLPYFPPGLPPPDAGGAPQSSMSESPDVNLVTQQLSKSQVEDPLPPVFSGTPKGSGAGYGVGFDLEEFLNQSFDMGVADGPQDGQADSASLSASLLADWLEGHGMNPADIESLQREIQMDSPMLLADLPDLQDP
Sequence of NAD(+) hydrolase SARM1 (Homo sapiens) (Q6SZW1 whole entry, looked up, the tested form may be a part): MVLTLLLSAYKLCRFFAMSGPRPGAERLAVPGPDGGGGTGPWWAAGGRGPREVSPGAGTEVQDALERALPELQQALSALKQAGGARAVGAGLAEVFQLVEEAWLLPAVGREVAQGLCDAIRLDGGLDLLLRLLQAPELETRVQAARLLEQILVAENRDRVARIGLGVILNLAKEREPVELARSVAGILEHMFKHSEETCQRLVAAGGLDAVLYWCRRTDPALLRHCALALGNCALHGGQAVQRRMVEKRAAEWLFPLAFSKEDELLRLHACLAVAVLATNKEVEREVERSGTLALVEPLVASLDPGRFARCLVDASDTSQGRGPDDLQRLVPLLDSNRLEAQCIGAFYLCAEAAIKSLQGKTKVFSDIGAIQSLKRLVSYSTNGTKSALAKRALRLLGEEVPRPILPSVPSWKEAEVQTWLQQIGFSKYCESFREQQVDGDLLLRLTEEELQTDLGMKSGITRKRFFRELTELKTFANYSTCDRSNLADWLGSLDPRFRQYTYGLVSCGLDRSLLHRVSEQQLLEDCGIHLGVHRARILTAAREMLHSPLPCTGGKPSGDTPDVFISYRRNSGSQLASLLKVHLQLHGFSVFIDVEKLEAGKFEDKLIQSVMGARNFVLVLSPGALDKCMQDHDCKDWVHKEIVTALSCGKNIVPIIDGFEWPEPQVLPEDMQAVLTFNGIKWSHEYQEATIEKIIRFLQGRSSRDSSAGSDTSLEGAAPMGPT

For orientation: inhibition means the relative decrease from the control value, in per cent. As for `O=C1c2c(O)cc(O)cc2OC(c2ccc(O)c(O)c2)C1O` (stereo not given), the period change in test [1] was -0.11 h (inactive). For the same molecule, the inhibition in [2] was -3% (inactive). Also, the fluorescence ratio (interference) in test [3] is 1 (inactive). The result in [4] was inactive. Further, the z-score in test [5] (setting [21]) is -0.361 (inactive); in [5] (setting [22]), 0.683; in test [6], 0.265 (inactive) and -0.07 (inactive) and 0.43 (inactive).
For `CC1c2cccc(O)c2C(O)=C2C(=O)[C@]3(O)C(O)=C(C(N)=O)C(=O)C(N(C)C)[C@@H]3C(O)[C@@H]21` (stereo not given in full), the fold change in test [7] (setting [23]) is 0.722 (inactive) and 0.743 (inactive) and 0.957 (inactive); in test [7] (setting [24]), 1.04 and 0.719 and 0.385. Moreover, the cell count in test [7] (setting [25]) is 5360 and 5020 and 8780; in test [7] (setting [26]), 7420 and 6760 and 9180. Besides, the z-score is 4.12 (active) and 3.16 (active) and -0.469 (inactive) in [5] (setting [21]); 5.71 and 4.93 and -0.551 in [5] (setting [22]).
The term viability denotes a read-out of living cells in per cent, often relative to untreated cells. Consider `CO/N=C(\C(=O)N[C@@H]1C(=O)N2C(C(=O)O)=C(COC(C)=O)CS[C@H]12)c1csc(N)n1` (stereo in doubt), for which, in test [8], the fluorescence slope change was 81.1% (active). The period change in [1] was -0.095 h (inactive). In addition, the survival in test [9] was 16.2 (inactive). Also, the parasite load remaining in test [10] is 35.6% (inactive) and 93.3% (inactive). Also, the viability in [10] was 65.7% and 139%. The fold change was 1.01 (inactive) and 0.948 (inactive) in [7] (setting [23]); 2.06 and 1.21 in [7] (setting [24]). Moreover, the cell count in test [7] (setting [25]) was 10500 and 9330; in test [7] (setting [26]) it was 10300 and 9840. The z-score in test [5] (setting [21]) was 0.18 (inactive); in [5] (setting [22]), -0.136; in [6], 0.04 (inactive). In addition, the remaining NAD in test [11] is 10 nM (inactive). Moreover, the luciferase signal in test [12] is 152 AU (inactive).
In the case of `CCC1(c2ccccc2)NC(=O)N(C)C1=O` (stereo not given), the inhibition in test [13] is 6.58%. Moreover, in test [14], the score worked out at 1.42. In test [15], this molecule came in with a rescue above control of 11.8. Further, the cytochrome c release ratio in test [16] was 0.46. The inhibition of aggregation in test [17] amounted to 79.3%. In test [18], the glutamate uptake change was -9.05%. Besides, in [19], the inclusion score worked out at 2. Further, the aggregation suppression score in [20] came out at 1.34. Besides, the survival in test [9] was 9.5 (inactive). In test [10], the parasite load remaining is 75.3% (inactive) and 65.4% (inactive). Besides, the viability in test [10] is 74.4% and 110%. In addition, the fold change in test [7] (setting [23]) was 0.978 (inactive) and 0.889 (inactive); in test [7] (setting [24]), 0.677 and 1.53. The cell count in test [7] (setting [25]) was 9090 and 9500; in [7] (setting [26]), 9300 and 10700. The z-score in [5] (setting [21]) is 0.04 (inactive) and 0.144 (inactive); in [5] (setting [22]) it was 0.0806 and -0.391; in [6] it was 0.64 (inactive).
As for `O=C1CC(c2ccc(O)cc2)Oc2cc(O)cc(O)c21` (stereo not given), the fluorescence slope change in [8] is 29.7% (inactive). The survival in test [9] was 12.5 (inactive). In addition, the parasite load remaining in [10] was 129% (inactive) and 75.7% (inactive). Further, the viability in [10] is 105% and 74.5%. The fold change is 0.857 (inactive) and 0.936 (inactive) in test [7] (setting [23]); 1.25 and 0.746 in [7] (setting [24]). In addition, the cell count in [7] (setting [25]) was 9030 and 10100; in test [7] (setting [26]) it was 10500 and 10800. Also, the z-score is -0.339 (inactive) in [5] (setting [21]) and 0.634 in [5] (setting [22]).
As for `CCCCC[C@H](O)/C=C/[C@@H]1[C@@H](C/C=C\CCCC(=O)O)[C@H](O)C[C@H]1O`, in [9], the survival was 98.1 (inactive). Also, the fold change was 0.925 (inactive) and 0.811 (inactive) and 0.869 (inactive) in [7] (setting [23]); 1.48 and 1.52 and 1.28 in [7] (setting [24]). The cell count in test [7] (setting [25]) is 5990 and 4790 and 5310; in test [7] (setting [26]) it was 6480 and 5900 and 6110.

(Values after PubChem BioAssay.)
